Experimental data published in PubChem BioAssay (Tox21).
Results filed as inconclusive are left out. Active and inactive are the calls of the source. Unless noted, calls follow the shape of the full dose curve.

Test system: not listed separately
Experiment: qHTS assay to identify small molecule agonists of the estrogen receptor alpha (ER-alpha) signaling pathway in the presence of an antagonist - cell viability counter screen (AID 1259386; active = well fitted cell-killing curve with a large enough effect in the repeat runs;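 also: cells exposed to compounds for 22 h at 37 °C before the viability read; nearly all actives have a fitted effect of over 30% in size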)
Details: VM7Luc4E2 viability, CellTiter-Fluor fluorescence, 22 h; series mostly up to 92.4 µM; activity change, negative = cytotoxicity: at the top concentration
Method in brief: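 Read-out: CellTiter-Fluor fluorescence after 1hr reagent incubation, measured in the same wells as the luciferase readout. VM7Luc4E2 cells were exposed to 15 compound concentrations with 10.0nM ICI-182,780 for 22hr at 37C.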
% is scaled to controls: 0 for no effect and ±100 for the full control effect.

SMILES	activity change, negative = cytotoxicity
CCC(C)n1c(=O)[nH]c(C)c(Br)c1=O (stereo not drawn)	1.75% (inactive)
CC(=O)[C@H]1CC[C@H]2[C@@H]3CC[C@H]4C[C@H](O)CC[C@]4(C)[C@H]3C(=O)C[C@]12C	2.36% [at 42.5 µM] (inactive)
O=C(O)c1cccc(Cl)c1	-3.76% (inactive)
O=NN1CCN(N=O)CC1	4.73% (inactive)
Nc1ccccc1Cl	0.977% (inactive)
CC1CCCCC1NC(=O)Nc1ccccc1 (stereo not drawn)	2.2% (inactive)
CC(C)NCC(O)c1ccc(N)c(C#N)c1 (stereo not drawn)	-3.55% [at 42.5 µM] (inactive)
CCOP(=O)(OCC)OP(=O)(OCC)OCC	0.33% (inactive)
C[N+](C)=CCl	0.0323% (inactive)
CC(=O)Nc1cc([As](=O)(O)O)ccc1O	3.93% [at 42.5 µM] (inactive)
C[C@]12CC[C@H]3[C@@H](CCC4=CC(=O)CC[C@@]43C)[C@@H]1CC[C@@H]2C(=O)O	0.391% [at 42.5 µM] (inactive)
CCC(=O)c1ccccc1	0.797% (inactive)
C[C@@H]1CN(C2CCC(C#N)(c3ccc(F)cc3)CC2)CC[C@]1(C(=O)O)c1ccccc1 (stereo partly drawn)	6.96% [at 42.5 µM] (inactive)
N#CCCC#N	-2.68% (inactive)
CSc1ccc(C(=O)C(C)(C)N2CCOCC2)cc1	1.15% (inactive)
c1ccc(N2CCNCC2)cc1	-3.06% [at 42.5 µM] (inactive)
CC(C)(C)OC(=O)c1ncn2c1[C@@H]1CCCN1C(=O)c1c(Br)cccc1-2	2.28% [at 42.5 µM] (inactive)
CC(N)=S	2.2% (inactive)
CCCCOC(=O)c1ccccc1N	-5.48% (inactive)
COc1cc(C[C@@H](C)N)c(OC)cc1C	-12.7% (inactive)
CCOC(=O)NC(=S)Nc1ccccc1NC(=S)NC(=O)OCC	11.9% (inactive)
ClCC(Cl)(Cl)Cl	1.73% (inactive)
CCCSC(=O)Cl	1.95% (inactive)
Cc1cc(C)c(C(=O)P(=O)(C(=O)c2c(C)cc(C)cc2C)c2ccccc2)c(C)c1	0.308% (inactive)
CCCCC(=O)Cl	1.81% (inactive)
O=c1oc2ccccc2c(O)c1C1CCCc2ccccc21 (stereo not drawn)	1.43% (inactive)
CCCCc1c(C)nc(NCC)[nH]c1=O	1.36% (inactive)
CCN(Cc1ccc(Cl)nc1)/C(=C/[N+](=O)[O-])NC	3.54% [at 42.5 µM] (inactive)

Target: Progesterone receptor (Homo sapiens) (UniProt P06401)
Experiment: qHTS assay to identify small molecule agonists of the progesterone receptor (PR) signaling pathway (AID 1346784); also: nearly all actives have a fitted effect of over 30% in size
Details: PR-UAS-bla HEK293T, beta-lactamase FRET ratio, 16 h; series mostly up to 92.4 µM; activation: at the top concentration
Method in brief: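 The screen uses PR-UAS-bla HEK 293T cells in charcoal-stripped serum (2%). Compounds are applied for 16 hr at 37C after a 6 hr pre-incubation, and reporter activity is detected with a FRET beta-lactamase substrate after 2 hr at room temperature.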

Progesterone receptor (Homo sapiens), sequence (P06401 whole entry, looked up): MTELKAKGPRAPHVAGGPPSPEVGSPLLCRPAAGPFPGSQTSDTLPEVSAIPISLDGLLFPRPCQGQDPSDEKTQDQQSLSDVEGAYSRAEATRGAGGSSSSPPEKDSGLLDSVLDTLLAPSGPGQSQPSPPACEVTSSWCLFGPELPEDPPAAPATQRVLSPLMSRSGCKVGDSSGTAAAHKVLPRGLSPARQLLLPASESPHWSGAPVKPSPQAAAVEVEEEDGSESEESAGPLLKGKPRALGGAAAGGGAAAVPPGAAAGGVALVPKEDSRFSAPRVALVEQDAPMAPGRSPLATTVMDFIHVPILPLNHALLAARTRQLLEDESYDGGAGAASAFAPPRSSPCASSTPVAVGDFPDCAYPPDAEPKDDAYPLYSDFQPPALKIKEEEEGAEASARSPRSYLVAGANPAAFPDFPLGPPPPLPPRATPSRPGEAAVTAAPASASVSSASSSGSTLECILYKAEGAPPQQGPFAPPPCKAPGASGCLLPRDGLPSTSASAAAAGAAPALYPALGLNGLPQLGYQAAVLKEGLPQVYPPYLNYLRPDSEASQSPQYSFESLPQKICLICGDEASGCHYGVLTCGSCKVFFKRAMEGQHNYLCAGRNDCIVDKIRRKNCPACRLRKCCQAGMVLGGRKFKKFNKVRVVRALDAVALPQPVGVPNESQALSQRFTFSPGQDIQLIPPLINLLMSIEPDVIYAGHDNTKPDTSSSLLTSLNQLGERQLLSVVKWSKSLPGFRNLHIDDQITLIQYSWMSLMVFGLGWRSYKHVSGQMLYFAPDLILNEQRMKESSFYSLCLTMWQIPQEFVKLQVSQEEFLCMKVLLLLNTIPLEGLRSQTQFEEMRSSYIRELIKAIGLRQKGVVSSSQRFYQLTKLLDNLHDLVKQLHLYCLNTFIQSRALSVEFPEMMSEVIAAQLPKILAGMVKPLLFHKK

SMILES	activation
CCC(C)n1c(=O)[nH]c(C)c(Br)c1=O (stereo not drawn)	-2.77% (inactive)
CN1CCC(O)(c2ccc(F)cc2)C(C(=O)c2ccc(F)cc2)C1 (stereo not drawn)	-2.72% [at 42.5 µM] (inactive)
CC(=O)[C@H]1CC[C@H]2[C@@H]3CC[C@H]4C[C@H](O)CC[C@]4(C)[C@H]3C(=O)C[C@]12C	0.119% [at 42.5 µM] (inactive)
O=C(O)c1cccc(Cl)c1	-0.224% (inactive)
O=NN1CCN(N=O)CC1	0.609% (inactive)
Nc1ccccc1Cl	0% (inactive)
CC1CCCCC1NC(=O)Nc1ccccc1 (stereo not drawn)	-4.38% (inactive)
CC(C)NCC(O)c1ccc(N)c(C#N)c1 (stereo not drawn)	-0.385% [at 42.5 µM] (inactive)
CCOP(=O)(OCC)OP(=O)(OCC)OCC	0.176% (inactive)
COC(=O)c1c(C(F)F)nc(C(F)(F)F)c(C2=NCCS2)c1CC(C)C	-2.5% (inactive)
C[N+](C)=CCl	0.875% (inactive)
CC(=O)Nc1cc([As](=O)(O)O)ccc1O	-1.69% [at 42.5 µM] (inactive)
CCOP(=S)(OCC)SCSP(=S)(OCC)OCC	0.469% (inactive)
C[C@]12CC[C@H]3[C@@H](CCC4=CC(=O)CC[C@@]43C)[C@@H]1CC[C@@H]2C(=O)O	4.88% [at 42.5 µM] (inactive)
CCC(=O)c1ccccc1	0.223% (inactive)
C[C@@H]1CN(C2CCC(C#N)(c3ccc(F)cc3)CC2)CC[C@]1(C(=O)O)c1ccccc1 (stereo partly drawn)	-2.06% [at 42.5 µM] (inactive)
N#CCCC#N	-3.12% (inactive)
CSc1ccc(C(=O)C(C)(C)N2CCOCC2)cc1	-0.276% (inactive)
c1ccc(N2CCNCC2)cc1	-2.67% [at 42.5 µM] (inactive)

SMILES	activation
CC(C)(C)OC(=O)c1ncn2c1[C@@H]1CCCN1C(=O)c1c(Br)cccc1-2	2.31% [at 42.5 µM] (inactive)
CC(N)=S	-1.55% (inactive)
Clc1cccc(N2CCNCC2)c1	-2.13% [at 42.5 µM] (inactive)
CCCCOC(=O)c1ccccc1N	0.597% (inactive)
COc1cc(C[C@@H](C)N)c(OC)cc1C	-6.52% (inactive)
CNC(=O)Oc1ccccc1C1OCCO1	-0.629% (inactive)
CCOC(=O)NC(=S)Nc1ccccc1NC(=S)NC(=O)OCC	-3.74% (inactive)
ClCC(Cl)(Cl)Cl	0.278% (inactive)
O=C(Cc1ccccc1)OCc1ccccc1	-0.135% (inactive)
CCCSC(=O)Cl	0.0817% (inactive)
Cc1cc(C)c(C(=O)P(=O)(C(=O)c2c(C)cc(C)cc2C)c2ccccc2)c(C)c1	-1.5% (inactive)
CCCCC(=O)Cl	-1.26% (inactive)
O=c1oc2ccccc2c(O)c1C1CCCc2ccccc21 (stereo not drawn)	-1.43% (inactive)
CCCCc1c(C)nc(NCC)[nH]c1=O	-0.442% (inactive)
OC(Cn1cncn1)(c1ccc(F)cc1)c1ccccc1F (stereo not drawn)	-1.25% (inactive)
CC(CC(C#N)(c1ccccc1)c1ccccc1)N(C)C (stereo not drawn)	-5.59% (inactive)
CNCC(=O)c1ccc(O)c(O)c1	0.114% [at 42.5 µM] (inactive)
CCN(Cc1ccc(Cl)nc1)/C(=C/[N+](=O)[O-])NC	1.16% [at 42.5 µM] (inactive)

Target: Progesterone receptor (Homo sapiens) (UniProt P06401)
Experiment: qHTS assay to identify small molecule antagonists of the progesterone receptor (PR) signaling pathway (AID 1346795; active = well fitted inhibition curve with a large enough effect in the signal ratio in the repeat runs, not every such curve was filed as active; the % refers to the signal ratio; also: potency is read from the fitted curve at half-maximal effect)
Details: PR-UAS-bla HEK293T, beta-lactamase FRET ratio, 16 h; series mostly up to 92.4 µM; activity change, negative = inhibition: at the top concentration
Method in brief: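 After 6 hr plating at 37C in 2% stripped-serum medium, PR-UAS-bla HEK293T cells got compounds, then 1 nM R5020. Sixteen hours later, LiveBLAzer substrate was applied for 2 hr at room temperature and fluorescence was recorded.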

SMILES	activity change, negative = inhibition	Potency
CCC(C)n1c(=O)[nH]c(C)c(Br)c1=O (stereo not drawn)	4.46% (inactive)	
CN1CCC(O)(c2ccc(F)cc2)C(C(=O)c2ccc(F)cc2)C1 (stereo not drawn)	2.38% [at 42.5 µM] (inactive)	
O=C(O)c1cccc(Cl)c1	0.264% (inactive)	
O=NN1CCN(N=O)CC1	2.2% (inactive)	
Nc1ccccc1Cl	10.6% (inactive)	
CC(C)NCC(O)c1ccc(N)c(C#N)c1 (stereo not drawn)	10.4% [at 42.5 µM] (inactive)	
CCOP(=O)(OCC)OP(=O)(OCC)OCC	12.3% (inactive)	
CC(=O)Nc1cc([As](=O)(O)O)ccc1O	-1.71% [at 42.5 µM] (inactive)	
C[C@@H]1CN(C2CCC(C#N)(c3ccc(F)cc3)CC2)CC[C@]1(C(=O)O)c1ccccc1 (stereo partly drawn)	1.15% [at 42.5 µM] (inactive)	
N#CCCC#N	7.14% (inactive)	
CSc1ccc(C(=O)C(C)(C)N2CCOCC2)cc1		27.3 µM (active)
c1ccc(N2CCNCC2)cc1	5.51% [at 42.5 µM] (inactive)	
CC(C)(C)OC(=O)c1ncn2c1[C@@H]1CCCN1C(=O)c1c(Br)cccc1-2	-6.2% [at 42.5 µM] (inactive)	
CC(N)=S	14.6% (inactive)	
Clc1cccc(N2CCNCC2)c1	8.66% [at 42.5 µM] (inactive)	
CNC(=O)Oc1ccccc1C1OCCO1	0.815% (inactive)	
ClCC(Cl)(Cl)Cl	2.12% (inactive)	
O=C(Cc1ccccc1)OCc1ccccc1	-7.01% (inactive)	
CCCSC(=O)Cl	3.04% (inactive)	
Cc1cc(C)c(C(=O)P(=O)(C(=O)c2c(C)cc(C)cc2C)c2ccccc2)c(C)c1	-22.9% (inactive)	
C#C[C@]1(O)C=C[C@H]2[C@@H]3CCC4=CC(=O)CC[C@@H]4[C@H]3CC[C@@]21CC	-5.64% [at 42.5 µM] (inactive)	
O=c1oc2ccccc2c(O)c1C1CCCc2ccccc21 (stereo not drawn)	-2.18% (inactive)	
CCCCc1c(C)nc(NCC)[nH]c1=O	-5.74% (inactive)	
